Results published in PubChem BioAssay AID1159580 (chemical genetic matrix, 2015).
Several values for one entry are separate records, joined by “and”; a condition that tells them apart may be missing. Equal entries are not always repeated. The campaign covered roughly 5,500 compounds. About 2,000 (36%) were called active. Inconclusive results (about 18%) are left out. No stated cut-off is given here; in the data, active means normalized growth mostly below about 0.91 (no sharp cut-off); inconclusive means no clear call, values can overlap the other calls; inactive means mostly above about 0.92. The list shows a part of the results.

Test: chemical genetic growth profiling, strain panel (AID 1159580);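 further: tested at 20 µM; growth read once vehicle control cultures reached saturation at 30 °C; 1 = growth at the plate median or of vehicle wells; lower values mean less growth of the strain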
Conditions: S. cerevisiae deletion strains, growth OD

Measured: normalized growth

COC(=O)C[C@H]1C(C)(C)C(=O)[C@@H]2CC3=C4CC(=O)O[C@@H](c5ccoc5)[C@]4(C)CCC3[C@@]1(C)C2=O (stereo not given in full)
inactive: locus YAL021C, strain ccr4, active compounds read low 0.972 | locus YAL026C, strain drs2, active compounds read low 0.983 | locus YAL030W, strain snc1, active compounds read low 1 | locus YBL061C, strain skt5, active compounds read low 0.997 | locus YBR009C, strain hhf1, active compounds read low 0.987 | locus YBR021W, strain FUR4, active compounds read low 0.986 | locus YBR023C, strain chs3, active compounds read low 1 | locus YBR171W, strain sec66, active compounds read low 0.992 | locus YBR229C, strain ROT2, active compounds read low 1 | locus YBR231C, strain swc5, active compounds read low 1.01 | locus YBR279W, strain paf1, active compounds read low 0.993 | locus YCL011C, strain gbp2, active compounds read low 1 | locus YCL016C, strain dcc1, active compounds read low 0.996 | locus YCL029C, strain bik1, active compounds read low 0.998 | locus YCL061C, strain MRC1, active compounds read low 0.988 | locus YCL069W, strain vba3, active compounds read low 0.987 | locus YCR088W, strain abp1, active compounds read low 0.988 | locus YDL005C, strain med2, active compounds read low 0.975 | locus YDL035C, strain GPR1, active compounds read low 1.01 | locus YDL040C, strain nat1, active compounds read low 0.995 | locus YDL074C, strain BRE1, active compounds read low 1.02 | locus YDL101C, strain DUN1, active compounds read low 1.01 | locus YDL134C, strain PPH21, active compounds read low 1.01 | locus YDL185W, strain tfp1, active compounds read low 1.02 | locus YDL192W, strain arf1, active compounds read low 1.01 | locus YDR001C, strain nth1, active compounds read low 0.982 | locus YDR069C, strain doa4, active compounds read low 0.982 | locus YDR101C, strain arx1, active compounds read low 0.993 | locus YDR137W, strain rgp1, active compounds read low 0.867 | locus YDR159W, strain sac3, active compounds read low 0.999 | locus YDR162C, strain NBP2, active compounds read low 1 | locus YDR195W, strain ref2 0.972 | locus YDR297W, strain sur2, active compounds read low 0.996 | locus YDR318W, strain mcm21, active compounds read low 1.01 | locus YDR334W, strain swr1, active compounds read low 0.986 | locus YDR335W, strain msn5, active compounds read low 0.985 | locus YDR388W, active compounds read low 1.01 | locus YDR392W, strain spt3, active compounds read low 0.989 | locus YDR502C, strain sam2, active compounds read low 1 | locus YEL003W, strain gim4, active compounds read low 0.996 | locus YEL037C, strain rad23, active compounds read low 0.985 | locus YEL061C, strain CIN8 (second series), active compounds read low 0.985 | locus YEL061C, strain CIN8, active compounds read low 1 | locus YER015W, strain faa2, active compounds read low 1 | locus YER016W, strain bim1, active compounds read low 0.996 | locus YER110C, active compounds read low 1.01 | locus YER111C, strain swi4, active compounds read low 0.985 | locus YER155C, strain BEM2 (second series), active compounds read low 1 | locus YER155C, strain BEM2, active compounds read low 0.997 | locus YER167W, strain BCK2, active compounds read low 1 | locus YFR010W, strain ubp6, active compounds read low 0.978 | locus YGL078C, strain dbp3, active compounds read low 1.02 | locus YGL086W, strain mad1, active compounds read low 0.982 | locus YGL167C, strain pmr1, active compounds read low 0.995 | locus YGL173C, strain kem1, active compounds read low 0.994 | locus YGL227W, strain vid30, active compounds read low 1 | locus YGL240W, strain doc1, active compounds read low 1.02 | locus YGL248W, strain PDE1, active compounds read low 1.01 | locus YGL253W, strain hxk2, active compounds read low 0.995 | locus YGR078C, strain PAC10, active compounds read low 1.01 | locus YGR135W, strain pre9, active compounds read low 1.02 | locus YGR229C, strain SMI1, active compounds read low 1.01 | locus YGR252W, strain gcn5, active compounds read low 1.03 | locus YHR013C, strain ard1, active compounds read low 0.977 | locus YHR027C, strain rpn1, active compounds read low 0.974 | locus YHR030C, strain SLT2, active compounds read low 1.01 and 0.964 | locus YHR079C, strain IRE1 (second series), active compounds read low 1 | locus YHR079C, strain IRE1, active compounds read low 0.976 | locus YHR094C, strain hxt1, active compounds read low 1.01 | locus YHR129C, strain ARP1, active compounds read low 0.999 | locus YHR142W, strain chs7, active compounds read low 0.996 | locus YHR200W, strain rpn10, active compounds read low 1 | locus YIL066C, strain RNR3, active compounds read low 1.01 | locus YIL073C, strain SPO22, active compounds read low 1.06 | locus YIL125W, strain kgd1, active compounds read low 1.01 | locus YIR030C, strain dcg1, active compounds read low 1.01 | locus YJL092W, strain hpr5, active compounds read low 0.993 | locus YJL095W, strain BCK1 (second series), active compounds read low 0.992 | locus YJL095W, strain BCK1, active compounds read low 1.02 and 0.974 | locus YJL115W, strain asf1, active compounds read low 0.978 | locus YJL129C, strain trk1, active compounds read low 0.971 | locus YJL134W, strain LCB3, active compounds read low 1.01 | locus YJL154C, strain vps35, active compounds read low 0.983 | locus YJL164C, strain tpk1, active compounds read low 1 | locus YJL166W, strain qcr8, active compounds read low 1.01 | locus YJL168C, strain set2, active compounds read low 1.01 | locus YJL187C, strain SWE1 (second series), active compounds read low 1.02 | locus YJL187C, strain SWE1, active compounds read low 0.991 | locus YJR066W, strain TOR1, active compounds read low 0.918 | locus YKL009W, strain mrt4, active compounds read low 0.999 | locus YKL068W, active compounds read low 1.01 | locus YKL085W, strain MDH1 (second series), active compounds read low 0.995 | locus YKL085W, strain MDH1, active compounds read low 0.995 | locus YKL160W, strain elf1, active compounds read low 0.996 | locus YKL190W, strain CNB1, active compounds read low 1.01 | locus YKR001C, strain vps1, active compounds read low 1.02 | locus YKR026C, strain gcn3, active compounds read low 0.994 | locus YKR091W, strain srl3, active compounds read low 0.992 | locus YLL001W, strain dnm1, active compounds read low 0.983 | locus YLL026W, active compounds read low 0.991 | locus YLL041C, strain sdh2, active compounds read low 0.991 | locus YLR027C, strain aat2, active compounds read low 0.998 | locus YLR039C, strain RIC1, active compounds read low 0.988 | locus YLR058C, strain SHM2, active compounds read low 1 | locus YLR102C, strain apc9, active compounds read low 1.01 | locus YLR113W, strain HOG1, active compounds read low 1.01 | locus YLR221C, strain rsa3, active compounds read low 0.998 | locus YLR258W, strain gsy2, active compounds read low 0.988 | locus YLR262C, strain YPT6 (second series), active compounds read low 0.912 | locus YLR268W, strain sec22, active compounds read low 1 | locus YLR320W, strain mms22, active compounds read low 1.01 | locus YLR330W, strain CHS5, active compounds read low 1 | locus YLR342W, strain FKS1, active compounds read low 0.998 | locus YLR357W, strain rsc2, active compounds read low 1.01 | locus YLR370C, strain arc18, active compounds read low 0.988 | locus YLR371W, strain rom2, active compounds read low 1.01 | locus YLR384C, strain iki3, active compounds read low 0.993 | locus YLR418C, strain cdc73, active compounds read low 1.03 | locus YML016C, strain PPZ1, active compounds read low 0.998 | locus YML032C, strain rad52, active compounds read low 0.997 | locus YML120C, strain ndi1, active compounds read low 0.995 | locus YML124C, strain tub3, active compounds read low 1.01 | locus YMR058W, strain fet3, active compounds read low 0.981 | locus YMR078C, strain ctf18, active compounds read low 1.02 | locus YMR125W, strain sto1, active compounds read low 0.982 | locus YMR129W, active compounds read low 0.998 | locus YMR205C, strain PFK2, active compounds read low 0.988 | locus YMR223W, strain ubp8, active compounds read low 0.999 | locus YMR231W, strain pep5, active compounds read low 0.98 | locus YMR307W, strain GAS1, active compounds read low 0.96 | locus YNL067W, strain RPL9B, active compounds read low 1.02 | locus YNL071W, strain lat1, active compounds read low 0.989 | locus YNL183C, strain NPR1, active compounds read low 0.963 | locus YNL209W, strain ssb2, active compounds read low 0.996 | locus YNL233W, strain BNI4, active compounds read low 1.03 | locus YNL248C, strain rpa49, active compounds read low 0.982 | locus YNL250W, strain rad50, active compounds read low 0.998 | locus YNL271C, strain bni1, active compounds read low 1.01 | locus YNL298W, strain CLA4, active compounds read low 1.03 | locus YNL307C, strain MCK1, active compounds read low 1.01 | locus YNL322C, strain KRE1 (second series), active compounds read low 0.996 | locus YNR049C, strain mso1, active compounds read low 0.987 | locus YNR052C, strain pop2, active compounds read low 1.01 | locus YOL012C, strain htz1 0.887 | locus YOL147C, strain pex11, active compounds read low 1.01 | locus YOR001W, strain rrp6, active compounds read low 0.985 | locus YOR061W, strain CKA2, active compounds read low 1 | locus YOR069W, strain VPS5, active compounds read low 1 | locus YOR070C, strain gyp1, active compounds read low 0.991 | locus YOR080W, strain dia2, active compounds read low 0.995 | locus YOR083W, strain WHI5, active compounds read low 0.996 | locus YOR106W, strain vam3, active compounds read low 0.991 | locus YOR136W, strain idh2, active compounds read low 1.01 | locus YOR144C, strain elg1, active compounds read low 1 | locus YOR184W, strain ser1, active compounds read low 1 | locus YOR231W, strain MKK1, active compounds read low 0.979 | locus YOR265W, strain rbl2, active compounds read low 0.987 | locus YOR270C, strain vph1, active compounds read low 0.941 | locus YOR290C, strain snf2, active compounds read low 1 | locus YOR316C, strain cot1, active compounds read low 1.01 | locus YPL051W, strain arl3, active compounds read low 0.992 | locus YPL078C, strain atp4, active compounds read low 0.987 | locus YPL106C, strain sse1, active compounds read low 1.04 | locus YPL240C, strain hsp82, active compounds read low 0.998 | locus YPL256C, strain CLN2, active compounds read low 0.97 | locus YPR119W, strain clb2, active compounds read low 1.01 | locus YPR141C, strain kar3, active compounds read low 1.01 | locus YPR163C, strain tif3, active compounds read low 1.01 | locus YPR167C, strain met16, active compounds read low 1.01 | strain wtn01, active compounds read low 0.981
